Data from PubChem BioAssay AID1159580 (chemical genetic matrix, 2015).
Values joined by “and” are separate entries in the source; they are usually repeats but may differ in a detail not shown here. Equal values may be shown once. Out of some 5,500 compounds screened, about 2,000 (36%) were called active. Roughly 18% stayed inconclusive and do not appear here. Cut-off read from the data, not from the text of the source: active = normalized growth mostly below about 0.91 (no sharp cut-off); inconclusive = no clear call, values can overlap the other calls; inactive = mostly above about 0.92. The list shows a part of the results.

Assay: chemical genetic growth profiling, strain panel (AID 1159580);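 note: tested at 20 µM; growth read once vehicle control cultures reached saturation at 30 °C; 1 = growth at the plate median or of vehicle wells; lower values mean less growth of the strain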
Settings: S. cerevisiae deletion strains, growth OD

Measured: normalized growth

CC1=C(/C=C/C(C)=C/C=C/C(C)=C\C(=O)O)C(C)(C)CCC1
inactive: locus YAL013W, strain DEP1, active compounds read low 0.968 | locus YAL021C, strain ccr4, active compounds read low 1.01 | locus YAL026C, strain drs2, active compounds read low 0.999 | locus YAL030W, strain snc1, active compounds read low 0.977 | locus YAL040C, strain CLN3, active compounds read low 1.01 | locus YBL061C, strain skt5, active compounds read low 0.984 | locus YBR009C, strain hhf1, active compounds read low 1.01 | locus YBR021W, strain FUR4, active compounds read low 1.02 | locus YBR023C, strain chs3, active compounds read low 0.985 | locus YBR171W, strain sec66, active compounds read low 0.964 | locus YBR229C, strain ROT2, active compounds read low 1 | locus YBR231C, strain swc5, active compounds read low 0.989 | locus YBR279W, strain paf1, active compounds read low 0.996 | locus YCL011C, strain gbp2, active compounds read low 0.994 | locus YCL016C, strain dcc1, active compounds read low 0.999 | locus YCL029C, strain bik1, active compounds read low 0.992 | locus YCL061C, strain MRC1 (second series), active compounds read low 1 | locus YCL069W, strain vba3, active compounds read low 0.986 | locus YCR088W, strain abp1, active compounds read low 0.995 | locus YDL005C, strain med2, active compounds read low 0.979 | locus YDL035C, strain GPR1, active compounds read low 0.95 | locus YDL040C, strain nat1, active compounds read low 0.987 | locus YDL074C, strain BRE1, active compounds read low 0.856 | locus YDL101C, strain DUN1, active compounds read low 1.01 | locus YDL134C, strain PPH21, active compounds read low 1 | locus YDL185W, strain tfp1, active compounds read low 1 | locus YDL192W, strain arf1, active compounds read low 1 | locus YDR001C, strain nth1, active compounds read low 0.987 | locus YDR069C, strain doa4, active compounds read low 0.967 | locus YDR101C, strain arx1, active compounds read low 0.985 | locus YDR137W, strain rgp1, active compounds read low 0.937 | locus YDR150W, strain NUM1, active compounds read low 1.02 and 1.01 | locus YDR159W, strain sac3, active compounds read low 1.01 | locus YDR162C, strain NBP2, active compounds read low 0.957 | locus YDR195W, strain ref2 0.972 | locus YDR297W, strain sur2, active compounds read low 0.987 | locus YDR318W, strain mcm21, active compounds read low 0.97 | locus YDR334W, strain swr1, active compounds read low 0.982 | locus YDR335W, strain msn5, active compounds read low 0.987 | locus YDR363W, strain ESC2, active compounds read low 1.01 | locus YDR388W, active compounds read low 1 | locus YDR392W, strain spt3, active compounds read low 1.01 | locus YDR502C, strain sam2, active compounds read low 0.975 | locus YEL003W, strain gim4, active compounds read low 0.989 | locus YEL037C, strain rad23, active compounds read low 0.979 | locus YEL061C, strain CIN8 (second series), active compounds read low 0.991 | locus YEL061C, strain CIN8, active compounds read low 1 | locus YER002W, strain NOP16, active compounds read low 1.03 | locus YER015W, strain faa2, active compounds read low 0.993 | locus YER016W, strain bim1, active compounds read low 1.02 | locus YER110C, active compounds read low 1 | locus YER111C, strain swi4, active compounds read low 0.954 | locus YER155C, strain BEM2 (second series), active compounds read low 1 | locus YER155C, strain BEM2, active compounds read low 1.01 | locus YER167W, strain BCK2, active compounds read low 0.966 | locus YFR010W, strain ubp6, active compounds read low 0.961 | locus YGL078C, strain dbp3, active compounds read low 1 | locus YGL086W, strain mad1, active compounds read low 0.992 | locus YGL167C, strain pmr1, active compounds read low 0.975 | locus YGL173C, strain kem1, active compounds read low 0.972 | locus YGL227W, strain vid30, active compounds read low 0.974 | locus YGL240W, strain doc1, active compounds read low 0.958 | locus YGL248W, strain PDE1, active compounds read low 0.995 | locus YGL253W, strain hxk2, active compounds read low 0.996 | locus YGR078C, strain PAC10, active compounds read low 0.908 and 1.02 | locus YGR135W, strain pre9, active compounds read low 0.974 | locus YGR229C, strain SMI1, active compounds read low 0.82 and 1.02 | locus YGR252W, strain gcn5, active compounds read low 1.02 | locus YHR013C, strain ard1, active compounds read low 0.982 | locus YHR027C, strain rpn1, active compounds read low 0.997 | locus YHR030C, strain SLT2, active compounds read low 1 and 1.02 | locus YHR079C, strain IRE1 (second series), active compounds read low 0.988 | locus YHR079C, strain IRE1, active compounds read low 1.04 | locus YHR094C, strain hxt1, active compounds read low 0.999 | locus YHR129C, strain ARP1, active compounds read low 0.996 | locus YHR142W, strain chs7, active compounds read low 0.979 | locus YHR200W, strain rpn10, active compounds read low 1 | locus YIL066C, strain RNR3, active compounds read low 0.984 | locus YIL073C, strain SPO22, active compounds read low 0.934 | locus YIL125W, strain kgd1, active compounds read low 0.995 | locus YIR030C, strain dcg1, active compounds read low 1.01 | locus YJL092W, strain hpr5, active compounds read low 0.965 | locus YJL095W, strain BCK1 (second series), active compounds read low 0.99 | locus YJL095W, strain BCK1, active compounds read low 0.918 and 1.01 | locus YJL115W, strain asf1, active compounds read low 0.962 | locus YJL129C, strain trk1, active compounds read low 0.956 | locus YJL134W, strain LCB3, active compounds read low 1 | locus YJL154C, strain vps35, active compounds read low 0.986 | locus YJL164C, strain tpk1, active compounds read low 1.01 | locus YJL166W, strain qcr8, active compounds read low 0.928 | locus YJL168C, strain set2, active compounds read low 0.999 | locus YJL187C, strain SWE1 (second series), active compounds read low 0.986 | locus YJL187C, strain SWE1, active compounds read low 0.994 | locus YJR043C, strain POL32, active compounds read low 0.87 | locus YJR066W, strain TOR1, active compounds read low 0.972
